Assay outcomes from PubChem BioAssay.
An excerpt weighted towards active compounds, which were near 4.1% of everything screened.
IDE cell activ: IDE (human) activation, cell-based; 0.073% of 340,000 active; HEK cells, FAbeta-B cleavage, fluorescence polarization; 0% vehicle, 100% cell-free pure enzyme wells; activation, % at 5.96 µM;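 active means activation above the mean of all tested compounds plus 3 SD, set per screening campaign, cut at about 17% in these data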
M18AAP inhibitor: blocks P. falciparum M18 aspartyl aminopeptidase. recombinant PfM18AAP, H-Glu-NHMec fluorogenic cleavage. inhibition, % at 7.35 µM. 1.2% of 290,000 active;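 active means inhibition above the campaign mean inhibition over all tested compounds plus 3 SD, cut at about 28% in these data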
CaV13 ICDI inh: Disruptors of the CACNA1D IQ motif to Ca2+-dependent inactivation inhibitor domain association, primary screening, Förster resonance energy transfer in intact living …; HEK cells, CFP/YFP FRET ICDI-IQ, plate reader, 10 min; percent FRET-ratio fall versus neutral wells; inhibition, % at 12.3 µM; 0.098% of 340,000 active;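 active means mean replicate inhibition of at least 30% and at least 1% of replicates passing that level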
ALR inh: inhibitors of human sulfhydryl oxidase ALR. purified ALR, DTT oxidation, H2O2 HRP-luminol luminescence. inhibition, % (test concentration not listed). 3.8% of 290,000 active;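 active means mean replicate inhibition above about 79%, with every replicate also reaching it, limit read from the data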
PolyA inhibitor: yeast polyadenylation inhibition; S. cerevisiae SKY197-pL101 polyadenylation reporter, beta-gal luminescence; efflux-impaired pdr1/pdr3 knockout yeast; score 100 = 6 SD above DMSO; 0.02% of 300,000 active; activity score, % at 12 µM;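 active means lowest replicate activity score at least 50, where 100 means six control SD above control mean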;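 further: yeast exposed to compound for 9 h at 30 °C; higher score means more reporter readthrough which indicates perturbed polyadenylation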
IDE inh: inhibits human insulin-degrading enzyme in HEK cells; FAbetaB cleavage, fluorescence polarization; inhibition, % at 5.59 µM; P14735; AID 434962; 0.41% of 320,000 active;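 active means percent inhibition above the average of all tested compounds plus 3 SD, set per screening campaign, cut at about 16% in these data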;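 further: IDE supplied by intact live HEK cells; FP after avidin binding of uncleaved biotin substrate so inhibition keeps polarization high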
Large screens that a line does not name were inactive.

CC(OC(=O)C1=COCCO1)C(=O)c1ccc(C(C)(C)C)cc1 (stereo unspecified)	none (no result: M18AAP inhibitor, ALR inh, PolyA inhibitor, IDE inh)
COc1cc(OC)nc(NC(=O)CN2CCN(c3ccc(F)cc3)CC2)n1	ALR inh 98
Cn1cccc1/C=N/n1cnnc1	none
O=C(OC[C@H]1O[C@@H](OC(=O)c2cc(O)c(O)c(OC(=O)c3cc(O)c(O)c(O)c3)c2)[C@H](OC(=O)c2cc(O)c(O)c(OC(=O)c3cc(O)c(O)c(O)c3)c2)[C@@H](OC(=O)c2cc(O)c(O)c(OC(=O)c3cc(O)c(O)c(O)c3)c2)[C@@H]1OC(=O)c1cc(O)c(O)c(OC(=O)c2cc(O)c(O)c(O)c2)c1)c1cc(O)c(O)c(OC(=O)c2cc(O)c(O)c(O)c2)c1	none (no result: IDE cell activ, M18AAP inhibitor, CaV13 ICDI inh, ALR inh, PolyA inhibitor)
C=CCn1c(SCCN2CCOCC2)nc2c1c(=O)[nH]c(=O)n2C	none (no result: ALR inh)
COc1ccccc1OCC(=O)Nc1cc(NC(=O)COc2ccccc2OC)cc(C(=O)O)c1	ALR inh 98
CC(=O)/C=C(\C)Nc1ccccc1O	M18AAP inhibitor 29.0
CCN1CCCc2cc(CN(CCN3CCOCC3)C(=O)Nc3ccc(C)c(C)c3)ccc21	ALR inh 98.9
CCOC(=O)C1(Cc2ccc(Cl)cc2)CCN(C(C)Cc2ccc(O)c(OC)c2)CC1 (stereo unspecified)	none (no result: ALR inh)
COc1cc(OC)cc(C(=O)N2CCC(N3CCN(c4ccccc4)CC3)CC2)c1	ALR inh 82
CCOC(=O)N1CCC(N(CCOC)C(=S)Nc2cccc(SC)c2)CC1	none
Cc1ccc(NS(=O)(=O)c2ccc3oc(=O)ccc3c2)cc1Cl	none
COC(=O)c1ccc2c(=O)n(Cc3ccco3)c(SCC(=O)Nc3ccc(C)c(Cl)c3)nc2c1	ALR inh 99.6
Nc1ccc2nc(CCCCCCCCc3nc4ccc(N)cc4[nH]3)[nH]c2c1	ALR inh 96
Fc1ccc(N=Cc2ccc[nH]2)cc1	none
COc1ccc(/C=C/C(=O)OCC(=O)N2CC(=O)Nc3ccccc32)cc1S(=O)(=O)N1CCOCC1	none
CC/C(=C\C(=O)c1ccncc1)Nc1ccc(Br)cc1	none (no result: CaV13 ICDI inh)
O=C(NCCCCc1ccccc1)c1cccc(NC(=O)C2CCCC2)c1	none (no result: M18AAP inhibitor, ALR inh, PolyA inhibitor, IDE inh)
Cc1nc2c3ccccc3nc(NNC(=O)CCC(=O)NC3CCCC3)n2n1	ALR inh 79
O=C(COc1ccc(OCc2ccccc2)cc1)NN=C1CCCC1	none (no result: ALR inh)
Cc1c(OCC(=O)N[C@@H](Cc2ccccc2)C(=O)O)ccc2c3c(c(=O)oc12)CCC3	PolyA inhibitor inconclusive (no result: CaV13 ICDI inh)
Nc1nc(C(c2ccccc2)c2ccccc2)cs1	none
CC1C2CCC(C2)C1OC(=O)c1ccccc1C(=O)O (stereo unspecified)	none (no result: IDE cell activ, M18AAP inhibitor, ALR inh, PolyA inhibitor, IDE inh)
O=C(CSc1nc(=O)n(CCCN2CCOCC2)c2c1CCCC2)Nc1cccc(F)c1	ALR inh inconclusive (no result: M18AAP inhibitor)
Nc1sc(-c2ccccc2)cc1C(=O)NCCc1c[nH]c2ccccc12	none (no result: IDE cell activ, M18AAP inhibitor, ALR inh, PolyA inhibitor, IDE inh)
Cc1cccc(NCc2ccccc2O)c1	ALR inh 99
CC1CCC2C(C1)Nc1c(C(=O)O)cccc1C2(C)C (stereo unspecified)	ALR inh 98
C/C(=N\O)C1(C)N(O)C(C)(C)C(c2ccc(F)cc2)=[N+]1[O-] (stereo unspecified)	none (no result: CaV13 ICDI inh)
C=CCOc1ccccc1CNc1cccc(F)c1	none
COC(=O)c1ccc(COC(=O)c2cccn2C)o1	none
O=Cc1cccc(OC(=O)/C=C/c2ccco2)c1	ALR inh 98
CCC(c1nnnn1C1CCCCC1)N1CCN(C(=O)c2ccco2)CC1 (stereo unspecified)	none
c1ccc(Cn2nnnc2C(c2cccnc2)N2CCN(c3ccccc3)CC2)cc1 (stereo unspecified)	ALR inh 98
C/C(=N\Nc1nc2ccccc2[nH]1)c1ccc(C)o1	ALR inh 99
O=C(CCNS(=O)(=O)c1ccccc1)OCc1ccc([N+](=O)[O-])cc1	none (no result: IDE cell activ, M18AAP inhibitor, ALR inh, PolyA inhibitor, IDE inh)
CC(=O)c1ccc(NC(=O)C[n+]2ccc(N(C)C)cc2)cc1	none (no result: IDE inh)
O=C1c2ccccc2CSc2c(O)cccc21	ALR inh 80 (no result: IDE cell activ, M18AAP inhibitor)
O=C(CSc1ncnc2ccccc12)NCc1ccco1	ALR inh 98.5
CCc1ccc(CNc2ccc(N3CCN(C(C)=O)CC3)cc2)cc1	ALR inh 98.9
